# Reference: the supplement of paper PMC11417369
# ± gives the standard deviation of the averaged measurements. Whole data set: some 25,000 sequences, median “ln(normalized median fluorescence intensity)” near 10, cut for the highest 2% near 12. The sample holds the highest values, similar sequences and a random draw of the others, so the mix is not that of the screen.
# Test system: PfAP2-G AP2 domain (GST-tagged)
# Assay: gcPBM binding intensity (ln(normalized median fluorescence intensity)); higher = stronger DNA binding
# Summary of the method: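 GST-fused DNA-binding domains of P. falciparum, expressed in E. coli, were applied at about 25 μg on average for 1 h to an Agilent 4 × 180k array of primer-extended double-stranded 36-bp intergenic genomic probes and negative controls. Binding intensity is the highest Masliner-normalised natural-log median intensity across replicate spots of either probe orientation, measured with Alexa488 anti-GST antibody and a 488 nm scan.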
row,Sequence,gcPBM binding intensity (ln)
1,GGTTCATTAAAGTGTACACATAAATACCGTAACATT [CACACA_site6002],11.9 ± 1
2,AATAATTAAATATATTTATAACAGGAAAATATTTAT [XGTACX_negctrl_site175],10.2 ± 0.16
3,AACTTTTAGAAGAACACACACATATAGATTATGACC [CACACA_site6256],10.2 ± 0.014
4,TTTGTGTATATATAATGTACATTATATTTTTATTAT [XGTACX_site6506],10.9 ± 0.53
5,CATACATATACTTTGTGTACATATATATATTATATA [XGTACX_site97],11.4 ± 0.78
6,GTTAATATTTTTGGGGGTACTTAAAAAAAAAAAAAA [XGTACX_site1477],11.7 ± 0.91
7,TTACTTAAGAAACACACACACAAAAAAAAAAAAAAA [CACACA_site946],9.91 ± 0.54
8,TTGTTATATTACAGTAGTACATTTAAAATCTACTAC [XGTACX_site2620],11.4 ± 0.93
9,TTAAAATTAAAAATGCGTACACATATACATAAAAAA [XGTACX_site1915],11.7 ± 1
10,TTTATATATTTTAGGAGTACATTAAATTATACCTTA [XGTACX_site5600],11.5 ± 0.89
11,AATAATATATGGTGTACACAAAAGTATAAATAATTT [CACACA_site5338],11.9 ± 1
12,TTTTTTTTTATAAGGTGTACGTAAAATGTGTAGGTC [XGTACX_site3585],11.6 ± 0.82
13,GATGATGTTTATTTGTGTACATATTAATACTTAATA [XGTACX_site1902],11.4 ± 0.82
14,AATAATTGTTAAAGGTGTACAATACGTATGTAAGAA [XGTACX_site1328],11.5 ± 0.95
15,CATTAATATATATATACATGCACGTTTTAAAAAAAA [TGCATGCA_site875],10.1 ± 0.23
16,CATACACCCAGACACACACACATATATATATATATA [CACACA_site634],10.3 ± 0.39
17,ATATATGTATATTTATGTACGTATTCCTGTATAGTC [XGTACX_site5763],11.5 ± 0.85
18,AACATTATTTTGTGTACACATTCGGTTATATTATAT [CACACA_site5628],11.8 ± 1
19,GATGATAAAATATGTACACACAGTTTATACATTTTG [CACACA_site4055],11.3 ± 0.76

row,Sequence,gcPBM binding intensity (ln)
1,GATATAAGGGTATGAAGTACATAAATATTTTATGCT [XGTACX_site1886],11.3 ± 0.88
2,ATGTTCTTATTATTGGTGCAAGAATACACAAGAAAA,10.4 ± 0.45
3,TTGTTTAAGTCACGAACACACATATATCATCAATTT [CACACA_site986],10.11 ± 0.071
4,CAAAAGTAAGCACGCACACACAACATGAAATAAACT [CACACA_site6223],10.29 ± 0.078
5,TTAACAAAATTTCCGTGTACGTAAATAAGAACATAG [XGTACX_site7200],11.8 ± 0.95
6,TAACACCAAACTAAATGTACACACATACATAAATAT [XGTACX_site2201],11.2 ± 0.79
7,TATAAATTATATATTTGTACGTATATCACATATATA [XGTACX_site7053],11.3 ± 0.84
8,TATAAATAAATGTGTACACACATTAAAATCAAACGT [CACACA_site2340],11.7 ± 0.96
9,AATTATTTTAGAAACACACAAATTAGAAAAAACATA [CACACA_site7673],10.2 ± 0.24
10,ACTGTAAAAGGATTTACACACATATTTACATTTACA [CACACA_site519],10.01 ± 0.021
11,AAATAATTAAAAAAAAGTACACATGTGACTACATAT [XGTACX_site8767],11.4 ± 0.71
12,TATATATATACATATTGTACATATTACATGCTATTA [XGTACX_site1184],10.9 ± 0.64
13,TTTTATTTATCTTAATGTACACATTTATATATATAT [XGTACX_site8588],11.7 ± 1.3
14,ATGACATGTTCTAAATGTACATTTTTTAACCCTTTT [XGTACX_site1858],10.8 ± 0.4
15,TTAGTAGTATTATGTAGTACATAATTATCATATCAT [XGTACX_site817],11.6 ± 1.1
16,ATATAATTTAATTTCTGTACATAAGAGAAAAAACAA [XGTACX_site4865],11.1 ± 0.64
17,TATAAATATAAATATACACACATATATTTATTTATA [CACACA_site6890],9.645 ± 0.078
18,AAAGAATTTAAATATTGTACGCAATATATAAAAAAA [XGTACX_site7616],11.5 ± 0.92
19,ATAAAATAATCTTATGCACACCAAAAATTTATATAA [CACACA_site8332],10.2 ± 0.12

row,Sequence,gcPBM binding intensity (ln)
1,AAAGTATAAATAAATACACACATATTTATTTATATA [CACACA_site7375],9.96 ± 0.2
2,AATATATAAACACGTACACACACATATATGTATATA [CACACA_site9168],11.6 ± 1
3,TACCTACACTTTTGGAGTACAATTAAAAAAAAAAAA [XGTACX_site1403],11.5 ± 1.1
4,TTATATGTTTTGTGTACACAATTTATTAAATTAATA [CACACA_site5645],11.7 ± 0.88
5,ATTAAATCATATGAATGTACGGATATATATATTTCC [XGTACX_site8650],10.7 ± 0.48
6,GTAAAAAAAAAAAAAAGTACATTATACATATATTTA [XGTACX_site5447],11.3 ± 0.81
7,TATATATAAAAAAAAAGTACATATAATATAATATTT [XGTACX_site7902],11.5 ± 1
8,TCATTCTTGTGTTTATGTACACATATTTATATTGTA [XGTACX_site710],11.4 ± 0.88
9,ATATGTATATATAAAAGTACGCGTAAAAAAAAAAAA [XGTACX_site5377],11.7 ± 1.3
10,TTTTTTTAAAATATGAGTACATAATATTGTAAAAAT [XGTACX_site6536],11.4 ± 0.9
11,ATCCTTTATTTTTTTTGTACATAAAAATAACTCGAG [XGTACX_site3885],11.1 ± 0.62
12,TATATATATATATAATGTACAGAAAAAAAAAAAAAA [XGTACX_site6141],10.8 ± 0.86
13,ATAACATAAGGAAATACACACATATATAAGTATATA [CACACA_site778],10.02 ± 0.021
14,ATATATATTTTTATAACACACAATGATGTACATTAC [CACACA_site1076],11.3 ± 0.84
15,ATAAAAAAAAAAAAAAGTACACATATAAAAGTATTG [XGTACX_site8265],11.6 ± 0.91
16,AAAAAAAAAAAGAAGGGTACATATTATATATAATAT [XGTACX_site6204],11.2 ± 0.76
17,TATATAAATAAATGTGTACACACATTAAAATCAAAC [CACACA_site8733],11.6 ± 1.1
18,ATAGTCTTAATGACTACACACCTAACTATGCATGCA [CACACA_site5084],9.88
19,GACTTTTCATTTATAGTGCAAGTTTTTTTTTTTTTT [GTGCAC_site9698],10.1 ± 0.23
